Assay results: PubChem BioAssay AID1159580 (chemical genetic matrix, 2015)
Among all 5,500 compounds or so, about 2,000 (36%) were called active. Another 18% or so got no clear call; they are omitted. No stated cut-off is given here; in the data, active means normalized growth mostly below about 0.91 (no sharp cut-off); inconclusive means no clear call, values can overlap the other calls; inactive means mostly above about 0.92. Some of the results follow.

Experiment: chemical genetic growth profiling, strain panel (AID 1159580);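 further: tested at 20 µM; growth read once vehicle control cultures reached saturation at 30 °C; 1 = growth at the plate median or of vehicle wells; lower values mean less growth of the strain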
Conditions: growth OD
[1] = S. cerevisiae deletion strains, locus YHR030C, strain SLT2, hits give low values
[2] = S. cerevisiae deletion strains, locus YHR079C, strain IRE1, hits give low values
[3] = S. cerevisiae deletion strains, locus YJL095W, strain BCK1, hits give low values
[4] = S. cerevisiae deletion strains, locus YJR066W, strain TOR1, hits give low values
[5] = S. cerevisiae deletion strains, locus YLR113W, strain HOG1, hits give low values
[6] = S. cerevisiae deletion strains, locus YNL183C, strain NPR1, hits give low values
[7] = S. cerevisiae deletion strains, locus YOR231W, strain MKK1, hits give low values
[8] = S. cerevisiae deletion strains, locus YPL256C, strain CLN2, hits give low values

Measured: normalized growth

CCOC(=O)c1ccc(O)cc1
inactive: S. cerevisiae deletion strains, locus YAL021C, strain ccr4, hits give low values 1.03 | S. cerevisiae deletion strains, locus YAL026C, strain drs2, hits give low values 1.02 | S. cerevisiae deletion strains, locus YAL030W, strain snc1, hits give low values 1.01 | S. cerevisiae deletion strains, locus YBL061C, strain skt5, hits give low values 1.01 | S. cerevisiae deletion strains, locus YBR009C, strain hhf1, hits give low values 0.999 | S. cerevisiae deletion strains, locus YBR023C, strain chs3, hits give low values 1.01 | S. cerevisiae deletion strains, locus YBR171W, strain sec66, hits give low values 1.01 | S. cerevisiae deletion strains, locus YBR231C, strain swc5, hits give low values 1.02 | S. cerevisiae deletion strains, locus YBR279W, strain paf1, hits give low values 1.02 | S. cerevisiae deletion strains, locus YCL011C, strain gbp2, hits give low values 1 | S. cerevisiae deletion strains, locus YCL016C, strain dcc1, hits give low values 1 | S. cerevisiae deletion strains, locus YCL061C, strain MRC1, hits give low values 1.01 | S. cerevisiae deletion strains, locus YCL069W, strain vba3, hits give low values 1.01 | S. cerevisiae deletion strains, locus YCR088W, strain abp1, hits give low values 1.01 | S. cerevisiae deletion strains, locus YDL005C, strain med2, hits give low values 1.02 | S. cerevisiae deletion strains, locus YDL040C, strain nat1, hits give low values 1.01 | S. cerevisiae deletion strains, locus YDR001C, strain nth1, hits give low values 1.01 | S. cerevisiae deletion strains, locus YDR069C, strain doa4, hits give low values 1.02 | S. cerevisiae deletion strains, locus YDR137W, strain rgp1, hits give low values 1.03 | S. cerevisiae deletion strains, locus YDR159W, strain sac3, hits give low values 0.994 | S. cerevisiae deletion strains, locus YDR195W, strain ref2 1.06 | S. cerevisiae deletion strains, locus YDR297W, strain sur2, hits give low values 1.02 | S. cerevisiae deletion strains, locus YDR334W, strain swr1, hits give low values 1.02 | S. cerevisiae deletion strains, locus YDR335W, strain msn5, hits give low values 1.01 | S. cerevisiae deletion strains, locus YDR392W, strain spt3, hits give low values 0.941 | S. cerevisiae deletion strains, locus YEL003W, strain gim4, hits give low values 1.02 | S. cerevisiae deletion strains, locus YEL037C, strain rad23, hits give low values 1.02 | S. cerevisiae deletion strains, locus YEL061C, strain CIN8 (second series), hits give low values 1.01 | S. cerevisiae deletion strains, locus YER015W, strain faa2, hits give low values 1.02 | S. cerevisiae deletion strains, locus YER016W, strain bim1, hits give low values 1 | S. cerevisiae deletion strains, locus YER111C, strain swi4, hits give low values 1.01 | S. cerevisiae deletion strains, locus YER155C, strain BEM2 (second series), hits give low values 0.975 | S. cerevisiae deletion strains, locus YFR010W, strain ubp6, hits give low values 1.01 | S. cerevisiae deletion strains, locus YGL167C, strain pmr1, hits give low values 1.01 | S. cerevisiae deletion strains, locus YGL173C, strain kem1, hits give low values 1.02 | S. cerevisiae deletion strains, locus YGL227W, strain vid30, hits give low values 1.01 | S. cerevisiae deletion strains, locus YGL240W, strain doc1, hits give low values 0.985 | S. cerevisiae deletion strains, locus YGL253W, strain hxk2, hits give low values 1.01 | S. cerevisiae deletion strains, locus YHR013C, strain ard1, hits give low values 1.05 | S. cerevisiae deletion strains, locus YHR027C, strain rpn1, hits give low values 1.01 | [1] 1.02 | [2] 1.01 | S. cerevisiae deletion strains, locus YHR142W, strain chs7, hits give low values 1.01 | S. cerevisiae deletion strains, locus YJL092W, strain hpr5, hits give low values 1.02 | S. cerevisiae deletion strains, locus YJL095W, strain BCK1 (second series), hits give low values 1 | [3] 1.01 | S. cerevisiae deletion strains, locus YJL115W, strain asf1, hits give low values 1.03 | S. cerevisiae deletion strains, locus YJL129C, strain trk1, hits give low values 1.03 | S. cerevisiae deletion strains, locus YJL154C, strain vps35, hits give low values 1.01 | S. cerevisiae deletion strains, locus YJL164C, strain tpk1, hits give low values 0.995 | S. cerevisiae deletion strains, locus YJL166W, strain qcr8, hits give low values 0.997 | S. cerevisiae deletion strains, locus YJL187C, strain SWE1, hits give low values 1.02 | [4] 0.958 | S. cerevisiae deletion strains, locus YKL160W, strain elf1, hits give low values 1 | S. cerevisiae deletion strains, locus YKR026C, strain gcn3, hits give low values 0.995 | S. cerevisiae deletion strains, locus YKR091W, strain srl3, hits give low values 1.01 | S. cerevisiae deletion strains, locus YLL001W, strain dnm1, hits give low values 0.989 | S. cerevisiae deletion strains, locus YLL026W, hits give low values 1.01 | S. cerevisiae deletion strains, locus YLL041C, strain sdh2, hits give low values 1.01 | S. cerevisiae deletion strains, locus YLR027C, strain aat2, hits give low values 1 | [5] 0.966 | S. cerevisiae deletion strains, locus YLR221C, strain rsa3, hits give low values 0.999 | S. cerevisiae deletion strains, locus YLR258W, strain gsy2, hits give low values 1.01 | S. cerevisiae deletion strains, locus YLR262C, strain YPT6 (second series), hits give low values 1.03 | S. cerevisiae deletion strains, locus YLR320W, strain mms22, hits give low values 0.992 | S. cerevisiae deletion strains, locus YLR342W, strain FKS1, hits give low values 1.02 | S. cerevisiae deletion strains, locus YLR357W, strain rsc2, hits give low values 1.03 | S. cerevisiae deletion strains, locus YLR370C, strain arc18, hits give low values 1.01 | S. cerevisiae deletion strains, locus YLR384C, strain iki3, hits give low values 1.02 | S. cerevisiae deletion strains, locus YML120C, strain ndi1, hits give low values 0.998 | S. cerevisiae deletion strains, locus YMR058W, strain fet3, hits give low values 1.02 | S. cerevisiae deletion strains, locus YMR125W, strain sto1, hits give low values 1.03 | S. cerevisiae deletion strains, locus YMR129W, hits give low values 1.02 | S. cerevisiae deletion strains, locus YMR205C, strain PFK2, hits give low values 1.02 | S. cerevisiae deletion strains, locus YMR231W, strain pep5, hits give low values 1.02 | S. cerevisiae deletion strains, locus YNL071W, strain lat1, hits give low values 1.01 | [6] 0.962 | S. cerevisiae deletion strains, locus YNL209W, strain ssb2, hits give low values 1.02 | S. cerevisiae deletion strains, locus YNL248C, strain rpa49, hits give low values 1.02 | S. cerevisiae deletion strains, locus YNL322C, strain KRE1 (second series), hits give low values 1.01 | S. cerevisiae deletion strains, locus YNR049C, strain mso1, hits give low values 1.01 | S. cerevisiae deletion strains, locus YOR001W, strain rrp6, hits give low values 1.01 | S. cerevisiae deletion strains, locus YOR070C, strain gyp1, hits give low values 1.01 | S. cerevisiae deletion strains, locus YOR080W, strain dia2, hits give low values 1.02 | S. cerevisiae deletion strains, locus YOR083W, strain WHI5, hits give low values 1 | S. cerevisiae deletion strains, locus YOR106W, strain vam3, hits give low values 1.02 | [7] 1 | S. cerevisiae deletion strains, locus YOR265W, strain rbl2, hits give low values 1.01 | S. cerevisiae deletion strains, locus YOR270C, strain vph1, hits give low values 0.988 | S. cerevisiae deletion strains, locus YOR290C, strain snf2, hits give low values 0.975 | S. cerevisiae deletion strains, locus YPL051W, strain arl3, hits give low values 0.998 | S. cerevisiae deletion strains, locus YPL078C, strain atp4, hits give low values 1 | S. cerevisiae deletion strains, locus YPL106C, strain sse1, hits give low values 1 | S. cerevisiae deletion strains, locus YPL240C, strain hsp82, hits give low values 1.01 | [8] 1.01

CCCCOC(=O)c1ccc(O)cc1
inactive: [2] 0.879 | [3] 0.895 | [4] 0.934 | [6] 0.892 | [7] 0.951
active: [1] 0.854 | [5] 0.768 | [8] 0.799

Nc1cc2c(cc1Cl)C(=O)NC2=O
inactive: S. cerevisiae deletion strains, locus YAL013W, strain DEP1, hits give low values 0.995 | S. cerevisiae deletion strains, locus YBR229C, strain ROT2, hits give low values 0.999 | S. cerevisiae deletion strains, locus YDL101C, strain DUN1, hits give low values 1.02 | S. cerevisiae deletion strains, locus YDL134C, strain PPH21, hits give low values 1.02 | S. cerevisiae deletion strains, locus YDR150W, strain NUM1, hits give low values 0.929 | S. cerevisiae deletion strains, locus YEL061C, strain CIN8, hits give low values 1.01 | S. cerevisiae deletion strains, locus YGR078C, strain PAC10, hits give low values 1 | [1] 1.04 | S. cerevisiae deletion strains, locus YHR087W, strain rtc3, hits give low values 0.988 | S. cerevisiae deletion strains, locus YJR043C, strain POL32, hits give low values 1.01 | S. cerevisiae deletion strains, locus YJR075W, strain HOC1, hits give low values 0.996 | S. cerevisiae deletion strains, locus YLR039C, strain RIC1, hits give low values 0.994 | S. cerevisiae deletion strains, locus YLR058C, strain SHM2 (second series), hits give low values 1 | S. cerevisiae deletion strains, locus YLR085C, strain ARP6, hits give low values 0.98 | S. cerevisiae deletion strains, locus YLR262C, strain YPT6, hits give low values 1 | S. cerevisiae deletion strains, locus YML094W, strain GIM5, hits give low values 0.985 | S. cerevisiae deletion strains, locus YMR219W, strain ESC1, hits give low values 1.01 | S. cerevisiae deletion strains, locus YMR263W, strain SAP30, hits give low values 0.984 | S. cerevisiae deletion strains, locus YNL153C, strain GIM3, hits give low values 1 | S. cerevisiae deletion strains, locus YNL298W, strain CLA4 (second series), hits give low values 1.03 | S. cerevisiae deletion strains, locus YNL322C, strain KRE1, hits give low values 0.999 | S. cerevisiae deletion strains, locus YNR030W, strain Alg12, hits give low values 0.985 | S. cerevisiae deletion strains, locus YOL006C, strain TOP1, hits give low values 1.02 | S. cerevisiae deletion strains, locus YPL055C, strain LGE1, hits give low values 0.851 | S. cerevisiae deletion strains, locus YPL241C, strain CIN2, hits give low values 0.985 | S. cerevisiae deletion strains, locus YPR135W, strain CTF4, hits give low values 1.02 | S. cerevisiae strains, strain wild type, hits give low values 1.02
